# Active and inactive are the calls of the source.
# How the values were obtained:
# [1] = binders of probe aFSTL3 on microarray, primary screen, stem cell growth factor project, biochemical, small-molecule microarray, fluorescence 635/667 (AID 1064); details: higher = more signal;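 note: measures binding of the biotinylated anti-FSTL3 antibody to printed compounds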
# [2] = binders from COS7 lysate, DM2A8 probe, primary screen, torsin A project, cell lysate, small-molecule microarray, fluorescence 635/667 (AID 1065); details: higher = more signal, COS7 lysate expressing mutant human TOR1A
# [3] = binders of probe aFGF2 on microarray, primary screen, stem cell growth factor project, biochemical, small-molecule microarray, fluorescence 635/667 (AID 1067); details: higher = more signal;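 note: measures binding of biotinylated aFGF2 protein to printed compounds on slides; z-score merges feature fluorescence and signal-to-noise across triplicate slides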
# [4] = binders of probe aFGF10 on microarray, primary screen, stem cell growth factor project, biochemical, small-molecule microarray, fluorescence 635/667 (AID 1071); details: higher = more signal;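 note: score merges 667 nm spot intensity and signal to noise from triplicate slides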
# [5] = target: Neurogenic locus notch homolog protein 2 (Homo sapiens) (UniProt Q04721); assay: Notch2 binders on small-molecule microarrays, primary screen, biochemical, small-molecule microarray, 635 nm fluorescence, stem cell growth factors (AID 1073); details: Notch2 binding, higher = more signal
# Chain of Neurogenic locus notch homolog protein 2 (Homo sapiens) (Q04721 whole entry, looked up, canonical isoform): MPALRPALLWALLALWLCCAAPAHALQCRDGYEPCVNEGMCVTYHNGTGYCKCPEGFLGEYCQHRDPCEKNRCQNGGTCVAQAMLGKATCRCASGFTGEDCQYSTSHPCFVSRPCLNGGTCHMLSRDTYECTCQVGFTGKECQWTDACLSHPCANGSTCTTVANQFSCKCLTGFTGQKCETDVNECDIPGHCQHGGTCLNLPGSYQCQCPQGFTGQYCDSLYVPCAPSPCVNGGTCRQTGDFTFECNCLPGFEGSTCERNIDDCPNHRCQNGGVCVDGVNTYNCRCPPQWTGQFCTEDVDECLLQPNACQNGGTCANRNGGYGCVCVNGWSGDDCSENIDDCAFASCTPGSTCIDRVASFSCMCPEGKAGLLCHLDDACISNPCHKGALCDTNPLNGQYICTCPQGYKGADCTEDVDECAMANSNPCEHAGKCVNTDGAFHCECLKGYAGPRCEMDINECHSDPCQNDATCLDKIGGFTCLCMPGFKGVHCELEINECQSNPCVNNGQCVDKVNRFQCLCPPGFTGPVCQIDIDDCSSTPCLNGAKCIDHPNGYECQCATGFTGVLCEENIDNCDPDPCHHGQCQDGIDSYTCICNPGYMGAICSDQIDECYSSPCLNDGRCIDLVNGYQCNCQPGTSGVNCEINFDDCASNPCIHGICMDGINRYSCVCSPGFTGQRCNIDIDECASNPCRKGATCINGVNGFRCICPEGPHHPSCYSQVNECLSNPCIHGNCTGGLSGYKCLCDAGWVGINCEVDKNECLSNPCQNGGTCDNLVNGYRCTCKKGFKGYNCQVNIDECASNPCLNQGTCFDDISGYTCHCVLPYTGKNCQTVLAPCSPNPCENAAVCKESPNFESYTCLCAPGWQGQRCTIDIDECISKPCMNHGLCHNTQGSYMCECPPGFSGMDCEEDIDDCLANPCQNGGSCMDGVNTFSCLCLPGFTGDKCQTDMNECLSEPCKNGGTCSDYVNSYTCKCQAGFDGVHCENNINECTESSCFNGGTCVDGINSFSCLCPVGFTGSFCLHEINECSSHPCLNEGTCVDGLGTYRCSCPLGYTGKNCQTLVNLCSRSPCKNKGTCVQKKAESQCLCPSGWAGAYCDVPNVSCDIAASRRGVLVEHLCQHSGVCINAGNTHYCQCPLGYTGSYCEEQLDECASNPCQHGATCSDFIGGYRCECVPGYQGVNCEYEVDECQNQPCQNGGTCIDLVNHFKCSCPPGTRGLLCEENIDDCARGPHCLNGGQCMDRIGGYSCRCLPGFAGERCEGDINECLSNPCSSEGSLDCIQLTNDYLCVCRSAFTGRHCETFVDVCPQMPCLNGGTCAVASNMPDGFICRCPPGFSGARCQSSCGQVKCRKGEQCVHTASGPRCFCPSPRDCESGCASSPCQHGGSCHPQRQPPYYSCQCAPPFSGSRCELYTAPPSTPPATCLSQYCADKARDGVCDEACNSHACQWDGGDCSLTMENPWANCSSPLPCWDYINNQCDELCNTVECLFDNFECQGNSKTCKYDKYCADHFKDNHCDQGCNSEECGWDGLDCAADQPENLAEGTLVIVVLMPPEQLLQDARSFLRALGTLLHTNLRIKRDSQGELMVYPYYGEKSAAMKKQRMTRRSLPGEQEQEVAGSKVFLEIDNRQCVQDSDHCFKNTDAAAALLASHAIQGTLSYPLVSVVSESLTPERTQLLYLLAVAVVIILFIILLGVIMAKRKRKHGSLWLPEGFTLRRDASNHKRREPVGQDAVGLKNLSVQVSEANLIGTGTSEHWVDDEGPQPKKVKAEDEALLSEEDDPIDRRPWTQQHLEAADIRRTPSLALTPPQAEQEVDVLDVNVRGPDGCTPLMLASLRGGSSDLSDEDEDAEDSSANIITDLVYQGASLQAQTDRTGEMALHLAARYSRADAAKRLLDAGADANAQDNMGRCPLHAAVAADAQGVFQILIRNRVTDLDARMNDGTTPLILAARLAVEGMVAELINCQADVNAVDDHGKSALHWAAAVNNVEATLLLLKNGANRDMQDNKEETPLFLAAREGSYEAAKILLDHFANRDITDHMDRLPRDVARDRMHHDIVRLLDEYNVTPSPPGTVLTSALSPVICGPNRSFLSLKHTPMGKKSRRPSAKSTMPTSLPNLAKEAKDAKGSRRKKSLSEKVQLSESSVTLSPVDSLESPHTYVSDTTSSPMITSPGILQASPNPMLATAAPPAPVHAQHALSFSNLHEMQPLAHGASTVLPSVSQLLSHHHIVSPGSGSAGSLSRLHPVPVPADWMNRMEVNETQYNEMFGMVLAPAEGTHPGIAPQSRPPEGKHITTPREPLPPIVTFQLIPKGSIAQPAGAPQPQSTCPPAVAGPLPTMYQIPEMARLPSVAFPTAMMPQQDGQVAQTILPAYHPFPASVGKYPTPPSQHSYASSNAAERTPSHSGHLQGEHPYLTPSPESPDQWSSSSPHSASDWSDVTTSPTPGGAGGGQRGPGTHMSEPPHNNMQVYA
# [6] = target: Pro-neuregulin-1, membrane-bound isoform (Homo sapiens) (UniProt Q02297); assay: NRG1 binders on small-molecule microarrays, primary screen, psychiatric disease protein project, biochemical, small-molecule microarray, fluorescence 635/667 (AID 1075); details: NRG1 binding, 635 nm fluorescence, higher = more signal;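 note: score combines 667 nm spot fluorescence with signal to noise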
# [7] = system: Neuregulin-1 EGF-like domain; assay: binders of neuregulin-1 EGF-like domain, primary screen, biochemical, small-molecule microarray, 635 nm fluorescence (AID 1081); details: small-molecule microarray binding, higher = more signal;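 note: binding of the protein to compounds printed on small-molecule microarray slides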
# [8] = FRG1 promoter luciferase signal modulators, primary screen, FRG1 inhibition for FSHD, cell-based, C2C12 myotubes, firefly/Renilla luciferase, luminescence (AID 1084); details: higher = more signal, called active from +8 up or from −8 down
# [9] = binders of probe aFST on microarray, primary screen, stem cell growth factor project, biochemical, small-molecule microarray, fluorescence 635/667 (AID 1086); details: higher = more signal;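 note: score merges 667 nm fluorescence with signal-to-noise of each printed compound spot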
# [10] = binders of probe aHhip on microarray, primary screen, stem cell growth factor project, biochemical, small-molecule microarray, fluorescence 635/667 (AID 1087); details: higher = more signal;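 note: score merges spot fluorescence at 667nm with spot signal to noise ratio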
# [11] = system: PRMT1 (protein arginine N-methyltransferase 1); assay: PRMT1 binders on small-molecule microarrays, primary screen, biochemical, small-molecule microarray, 635 nm fluorescence (AID 1088); details: small-molecule microarray binding, higher = more signal;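 note: binding of Prmt1 protein to compounds spotted on small-molecule microarray slides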
# [12] = yeast growth modulation, basal conditions, primary screen, YJM789 clinical isolate, OD600, 24 h (AID 1089);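 note: growth of clinical yeast isolate S. cerevisiae YJM 789 seeded 1000 cells per well; test concentration not given here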; details: S. cerevisiae YJM789 growth, higher = more signal, called active from +8 up or from −8 down
# [13] = fission yeast growth modulation, primary screen, strain 972, OD600, 24 h, no modulator (AID 1090);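 note: basal condition with compound alone and no growth modifier present; test concentration not given here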; details: S. pombe 972 growth, higher = more signal, called active from +8 up or from −8 down
# [14] = S. cerevisiae growth modulation with rapamycin, primary screen, strain BY4716, OD600, 96 h (AID 1091); details: higher = more signal, called active from +8 up or from −8 down; note: test concentration not given here
# [15] = target: Torsin-1A-interacting protein 2 (Homo sapiens) (UniProt Q8NFQ8); assay: LULL1 binders on small-molecule microarray, primary screen, cell lysate, human LULL1 lysate, 635/667 nm fluorescence (AID 1092); details: hLULL1 lysate binding, 635 nm fluorescence, higher = more signal;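 note: probe is lysate of COS7 cells overexpressing human LULL1; score merges per-feature 667 nm fluorescence with signal-to-noise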
# [16] = E. coli growth modulation, two-sided OD650, primary screen, E. coli filamentation project, strain DRC41, 24 h (AID 1093); details: OD650, 24 h, higher = more signal, called active from +8 up or from −8 down;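 note: MC1000 strain lacking acrAB efflux and sulA so SOS filamentation is blocked; test concentration not given here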
# [17] = small-molecule microarray binders of probe aLefty2, primary screen, biochemical, biotinylated probe, 635/667 nm fluorescence (AID 1094); details: higher = more signal;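 note: score merges spot fluorescence near 667 nm with spot signal-to-noise ratio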
# [18] = system: Noggin (protein binding on small-molecule microarray); assay: Noggin binders on small-molecule microarray, primary screen, biochemical, 635/667 nm fluorescence (AID 1095); details: 635 nm fluorescence, higher = more signal;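 note: score merges 667 nm feature fluorescence with signal to noise over triplicate slides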
# [19] = target: Neurogenic locus notch homolog protein 3 (Homo sapiens) (UniProt Q9UM47); assay: NOTCH3 binders on small-molecule microarray, primary screen, biochemical, 635/667 nm fluorescence (AID 1096); details: NOTCH3 binding, 635 nm fluorescence, higher = more signal
# Chain of Neurogenic locus notch homolog protein 3 (Homo sapiens) (Q9UM47 whole entry, looked up): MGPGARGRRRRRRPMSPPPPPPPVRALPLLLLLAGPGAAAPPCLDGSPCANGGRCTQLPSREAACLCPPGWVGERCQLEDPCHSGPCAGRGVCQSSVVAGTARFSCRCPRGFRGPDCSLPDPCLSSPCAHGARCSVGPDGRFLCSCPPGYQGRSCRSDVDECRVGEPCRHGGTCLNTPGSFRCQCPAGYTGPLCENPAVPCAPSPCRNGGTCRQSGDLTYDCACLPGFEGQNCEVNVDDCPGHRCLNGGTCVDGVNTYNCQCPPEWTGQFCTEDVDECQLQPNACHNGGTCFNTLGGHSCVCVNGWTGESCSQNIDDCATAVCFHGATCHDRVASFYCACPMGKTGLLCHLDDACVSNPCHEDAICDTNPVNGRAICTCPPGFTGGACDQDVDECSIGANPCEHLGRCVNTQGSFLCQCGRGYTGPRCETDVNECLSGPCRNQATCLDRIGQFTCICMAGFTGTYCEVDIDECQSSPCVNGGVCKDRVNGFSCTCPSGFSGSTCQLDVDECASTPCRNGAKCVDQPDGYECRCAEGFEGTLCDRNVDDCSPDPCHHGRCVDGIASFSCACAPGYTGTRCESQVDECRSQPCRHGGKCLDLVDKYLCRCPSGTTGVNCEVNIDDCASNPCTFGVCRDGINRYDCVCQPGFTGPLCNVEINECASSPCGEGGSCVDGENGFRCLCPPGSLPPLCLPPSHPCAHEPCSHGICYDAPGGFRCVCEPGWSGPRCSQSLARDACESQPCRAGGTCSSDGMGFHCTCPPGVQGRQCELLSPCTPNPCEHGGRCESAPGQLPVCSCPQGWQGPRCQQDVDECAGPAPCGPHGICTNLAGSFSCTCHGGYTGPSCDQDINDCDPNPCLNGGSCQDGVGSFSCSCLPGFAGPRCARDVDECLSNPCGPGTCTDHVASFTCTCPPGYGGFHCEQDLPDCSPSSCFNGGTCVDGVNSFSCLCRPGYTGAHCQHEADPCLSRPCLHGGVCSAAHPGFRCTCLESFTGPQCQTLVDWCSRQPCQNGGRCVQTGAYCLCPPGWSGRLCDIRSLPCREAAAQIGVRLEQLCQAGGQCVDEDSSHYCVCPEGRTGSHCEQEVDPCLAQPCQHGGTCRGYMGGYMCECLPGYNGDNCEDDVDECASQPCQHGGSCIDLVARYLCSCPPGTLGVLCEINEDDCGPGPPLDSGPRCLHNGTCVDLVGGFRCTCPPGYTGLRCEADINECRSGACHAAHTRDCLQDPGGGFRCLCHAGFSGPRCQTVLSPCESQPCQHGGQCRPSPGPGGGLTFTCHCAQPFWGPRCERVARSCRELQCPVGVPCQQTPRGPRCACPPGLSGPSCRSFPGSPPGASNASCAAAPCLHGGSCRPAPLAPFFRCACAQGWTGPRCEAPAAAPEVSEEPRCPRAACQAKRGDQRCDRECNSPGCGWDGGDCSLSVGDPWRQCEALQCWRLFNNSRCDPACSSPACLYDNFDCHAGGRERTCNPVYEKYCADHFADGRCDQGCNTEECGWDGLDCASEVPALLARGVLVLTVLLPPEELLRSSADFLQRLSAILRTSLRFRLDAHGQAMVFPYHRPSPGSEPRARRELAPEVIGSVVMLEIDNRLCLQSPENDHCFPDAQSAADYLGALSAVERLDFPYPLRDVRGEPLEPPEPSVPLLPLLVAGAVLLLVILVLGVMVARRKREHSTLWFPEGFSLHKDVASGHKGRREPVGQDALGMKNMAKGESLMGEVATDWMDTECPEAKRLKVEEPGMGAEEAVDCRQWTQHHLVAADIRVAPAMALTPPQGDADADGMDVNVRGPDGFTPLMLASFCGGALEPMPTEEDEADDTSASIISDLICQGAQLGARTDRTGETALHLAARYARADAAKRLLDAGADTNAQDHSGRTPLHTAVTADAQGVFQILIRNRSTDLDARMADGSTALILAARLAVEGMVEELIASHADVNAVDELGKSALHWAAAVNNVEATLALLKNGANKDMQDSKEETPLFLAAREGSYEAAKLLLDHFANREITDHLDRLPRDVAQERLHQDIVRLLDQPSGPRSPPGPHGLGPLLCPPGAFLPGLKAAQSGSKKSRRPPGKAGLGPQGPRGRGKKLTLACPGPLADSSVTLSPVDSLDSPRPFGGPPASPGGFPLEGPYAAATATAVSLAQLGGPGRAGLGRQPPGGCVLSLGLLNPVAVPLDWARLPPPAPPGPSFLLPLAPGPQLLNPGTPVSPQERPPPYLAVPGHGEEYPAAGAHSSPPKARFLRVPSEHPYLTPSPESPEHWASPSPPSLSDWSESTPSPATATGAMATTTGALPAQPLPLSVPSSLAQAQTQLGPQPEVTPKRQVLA
# [20] = small-molecule microarray binders of probe aEGFR, primary screen, biochemical, biotinylated probe, 635/667 nm fluorescence (AID 1097); details: higher = more signal;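 note: probe is a biotinylated anti-EGFR antibody binding compounds printed on slides; score combines fluorescence near 667 nm and signal to noise of each spot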
SMILES,composite z-score [1],composite z-score [2],composite z-score [3],composite z-score [4],composite z-score [5],composite z-score [6],composite z-score [7],z-score [8],composite z-score [9],composite z-score [10],composite z-score [11],z-score [12],z-score [13],z-score [14],composite z-score [15],z-score [16],composite z-score [17],composite z-score [18],composite z-score [19],composite z-score [20]
COc1ccc(OC[C@H]2CN3[C@@H](CC[C@@H](C)[C@@H]3c3ccc(Br)cc3)C(=O)O2)cc1,-0.358,0.722,-0.181,0.243,-0.142,0.165,-0.228,-0.539 (inactive),-0.115,-0.109,0.591,-0.313 (inactive),-0.237 (inactive),0.179 (inactive),0.184,-0.915 (inactive),-0.198,0.318,-0.175,-0.0082
O=C1[C@H]2[C@H]3[C@H](O)[C@H](O)CC(=NOC[C@@H](O)COCc4ccco4)[C@@H]3CC[C@H]2C(=O)N1Cc1ccccc1,-0.645,0.389,-0.171,-0.0702,0.0535,0.39,1.24,0.668 (inactive),0.248,-0.115,1.53,-0.444 (inactive),-0.801 (inactive),-1.63 (inactive),2.66,0.267 (inactive),-0.166,1.04,0.841,0.0673
CCCCOC(OCCCC)C(O)CSc1ccc2ccccc2c1 (stereo not given),-0.283,0.61,-0.0599,0.291,0.525,-0.213,0.461,-1.52 (inactive),0.105,0.157,0.642,0.12 (inactive),-2.25 (inactive),0.594 (inactive),0.556,-0.419 (inactive),-0.136,0.542,0.776,-0.15
COc1ccc(O[C@H]2C=C[C@@H](c3ccccc3)O[C@@H]2CON=C2c3cc(OC)ccc3O[C@H](c3cccc(OC)c3)[C@H]2O)cc1,-0.661,0.354,-0.201,-0.054,1.38,-0.139,0.463,1.82 (inactive),0.34,-0.226,0.554,-0.0549 (inactive),0.281 (inactive),-0.0588 (inactive),0.585,0.0551 (inactive),-0.231,1.4,0.927,-0.171
CC(C)CON=C1C[C@@H](O)[C@@H](O)[C@@H]2[C@@H]3C(=O)N(Cc4ccccc4)C(=O)[C@@H]3CC[C@H]12,-0.467,0.0791,-0.143,-0.0185,0.587,0.349,0.0796,0.602 (inactive),-0.153,-0.204,-0.238,-0.549 (inactive),-0.449 (inactive),-1.17 (inactive),0.12,0.843 (inactive),-0.117,0.454,0.824,0.088
C[C@@H]1C=CCC(=O)OC[C@H](C)C(=O)N[C@@H](Cc2ccccc2)C(=O)OC1,-0.553,1.31,-0.245,0.294,0.443,-0.302,0.422,-0.514 (inactive),0.0347,0.605,-0.431,0.214 (inactive),-1.06 (inactive),-0.0603 (inactive),0.146,-0.234 (inactive),-0.192,0.79,-0.019,-0.0513
COCC#Cc1ccc([C@@H]2N[C@H](C(=O)O)CC[C@H]2C)cc1,-0.308,-0.087,-0.12,0.0921,0.314,-0.595,-0.616,-1.34 (inactive),0.399,0.132,0.13,-1.63 (inactive),-1.81 (inactive),-1.34 (inactive),0.237,0.874 (inactive),-0.186,0.165,-0.54,-0.0953
O=C1CCCC=C1C(O)C1CCCCC1 (stereo not given),-0.53,0.835,-0.141,0.191,-0.0306,-0.594,-0.593,0.0424 (inactive),-0.0962,0.0373,-0.784,-0.711 (inactive),0.214 (inactive),-0.478 (inactive),0.2,0.805 (inactive),-0.0279,-0.0241,0.0627,-0.294
O=C1[C@H]2[C@H]3[C@H](O)[C@H](O)CC(=NO[C@@H]4O[C@H](CO)[C@@H](O)[C@H](O)[C@H]4O)[C@H]3CC[C@H]2C(=O)N1C[C@@H]1CCCO1,-0.151,1.07,-0.121,0.126,0.57,-0.506,-0.744,0.189 (inactive),0.045,-0.0994,-0.099,0.539 (inactive),0.944 (inactive),0.734 (inactive),-0.162,0.457 (inactive),0.0136,0.379,0.0492,-0.0578
CCN(CC)CC(O)CN1CCCCc2nc(C)c(C)cc21 (stereo not given),-0.482,1.04,-0.14,0.456,0.635,-0.164,1.07,-1.2 (inactive),0.101,-0.112,0.357,-1.59 (inactive),-1.34 (inactive),-0.425 (inactive),0.657,-0.0207 (inactive),-0.343,0.454,0.431,-0.0148
CC(=O)OC[C@H]1O[C@@H](ON=C(C)C)[C@H](OC(C)=O)[C@@H](OC(C)=O)[C@@H]1OC(C)=O,-0.133,1.57,-0.194,-0.526,-0.105,-1.53,-1.47,0.212 (inactive),0.298,-0.283,-0.312,0.559 (inactive),-0.159 (inactive),0.196 (inactive),-1.31,-0.109 (inactive),0.089,0.0419,-1.53,-0.0393
CC(C)[C@@H](OCc1ccccc1)[C@H](C)C=NO[C@H](C)c1cn([C@@H]2COC[C@H]2O)nn1,-0.478,0.402,-0.0262,0.281,0.794,-0.0746,1.07,0.476 (inactive),-0.0844,0.165,1.55,-1.02 (inactive),-0.121 (inactive),0.0703 (inactive),1.28,1.13 (inactive),-0.162,0.871,0.968,-0.0111
CC(CCC(=O)OC[C@H]1O[C@H](C#Cc2ccccc2)C=C[C@@H]1Oc1ccc(C)cc1)=NO[C@@H](C)c1cc(-c2c(C)cc(C)cc2C)no1,-0.0913,-1.14,-0.144,-0.558,-1.58,0.122,-0.525,0.87 (inactive),-0.213,0.312,-0.187,0.914 (inactive),0.811 (inactive),0.361 (inactive),0.226,-0.318 (inactive),-0.328,-0.199,-1.12,-0.296
COc1cccc([C@H]2Oc3ccc(OC)cc3C(=NO[C@@H](C)c3cc(-c4c(C)cc(C)cc4C)no3)[C@@H]2O)c1,2.15,-0.187,-0.238,-1.44,-2.2,-0.144,-0.393,-3.59 (inactive),-0.391,-0.45,-0.506,0.463 (inactive),1.49 (inactive),0.626 (inactive),-0.141,-0.169 (inactive),0.25,-2.14,-2.58,-0.434
CC(CCN1CCCc2nc(C)c(C)cc21)=NOC[C@@H](O)COCc1ccco1,2.02,3.09,0.529,0.0131,0.164,-0.0146,0.919,1.05 (inactive),2.79,3.19,1.53,-1.86 (inactive),0.544 (inactive),-0.831 (inactive),0.0346,0.798 (inactive),1.27,2.32,1.07,1.15
Cc1ccc(S(=O)(=O)N[C@@H]2COC(=O)CC=C[C@@H](C)[C@H](NS(=O)(=O)c3ccc(C)cc3)COC(=O)[C@H](C)NC(=O)CC=C[C@H]2C)cc1,0.166,0.264,-0.11,-0.0539,-1.12,-0.921,-0.744,-0.138 (inactive),-0.18,-0.216,-0.287,-0.0073 (inactive),0.13 (inactive),0.147 (inactive),-0.865,0.715 (inactive),-0.291,0.354,-0.632,-0.16
CCOC(=O)[C@H](CC(C)C)NC(=O)CCC1CC(OC(=O)NCCc2ccc(F)cc2)CC2(CCCC(COC(=O)NCc3cccc4ccccc34)O2)O1 (stereo not given in full),-0.249,0.685,-0.195,0.162,0.401,0.0303,0.76,1.95 (inactive),0.748,-0.134,0.733,-0.175 (inactive),-0.421 (inactive),0.238 (inactive),2.16,0.415 (inactive),-0.181,0.261,-0.773,-0.0995
O=C1[C@H]2[C@H]3[C@H](O)[C@H](O)CC(=NOC[C@@H](O)COCc4ccco4)[C@@H]3CC[C@H]2C(=O)N1C1CCCCC1,-0.679,2.04,-0.16,-0.357,0.0224,-0.459,1.2,0.219 (inactive),-0.045,0.235,1.39,1.61 (inactive),-0.0798 (inactive),-0.133 (inactive),1.25,0.61 (inactive),-0.061,1.75,0.437,0.0583
COC(=O)[C@@H]1CC[C@H](C)[C@@H](c2ccc(Br)cc2)N1,1.1,-0.288,0.0499,0.169,-0.208,0.153,-0.201,-0.382 (inactive),-0.155,0.842,-2.1,0.826 (inactive),0.771 (inactive),1.08 (inactive),1.24,0.532 (inactive),0.195,-0.265,-1.19,-0.044
COC(=O)[C@H](C)NC(=O)CCC1CC(OC(=O)NCc2ccc3c(c2)OCO3)CC2(CCCC(COC(=O)NCCCN3CCCC3=O)O2)O1 (stereo not given in full),-0.869,0.62,-0.0397,0.469,0.829,0.357,1.04,-0.787 (inactive),1.3,0.0373,1.45,0.395 (inactive),0.642 (inactive),0.502 (inactive),0.908,-0.223 (inactive),-0.155,0.424,1.1,-0.0128

# Source: PubChem BioAssay
